PGK inhibitor: blocks T. brucei phosphoglycerate kinase. PGK/GAPDH coupled, Kinase-Glo luminescence, 60 min. Potency, µM (top dose mostly 57.5 µM), for inactives: top-dose activity change, negative = inhibition, most hits filed as inhibitors. 0.043% of 380,000 active. AID 602233; further: potency means the concentration at half of the fitted maximal effect; on the % scale 0 is the no-effect control and ±100 the full control effect; nearly all actives have a fitted effect of over 60% in size
Target sequence (P07378 whole entry, looked up): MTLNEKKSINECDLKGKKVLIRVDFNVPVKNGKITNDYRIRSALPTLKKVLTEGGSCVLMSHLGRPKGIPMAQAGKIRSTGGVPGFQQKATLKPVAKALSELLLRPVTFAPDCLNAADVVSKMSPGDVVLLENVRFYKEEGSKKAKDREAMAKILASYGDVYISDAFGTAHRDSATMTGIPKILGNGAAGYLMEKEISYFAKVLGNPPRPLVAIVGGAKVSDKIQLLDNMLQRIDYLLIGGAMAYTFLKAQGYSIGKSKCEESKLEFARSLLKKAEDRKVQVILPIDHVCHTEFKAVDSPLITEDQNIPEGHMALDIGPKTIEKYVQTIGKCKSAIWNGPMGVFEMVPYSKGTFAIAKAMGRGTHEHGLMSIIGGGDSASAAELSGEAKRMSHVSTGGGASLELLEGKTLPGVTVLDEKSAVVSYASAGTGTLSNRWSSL
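Luminescent ATP detection (Kinase-Glo Plus) follows a 60-minute room-temperature incubation, with wells lacking PGK as controls. Buffer: 100 mM TEA (pH 7.6), 5 mM MgCl2, 0.01% Tween-20. Coupling enzyme GAPDH (100 nM final) supplies unstable 1,3-BPG in-well.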
PI5P4Ka inh: PI5P4K alpha (human) kinase inhibition. P48426. PI5P4Kalpha enzyme, ADP-Glo luminescence, 60 min; stronger effect = lower value. max response, %. 1.2% of 330,000 active; active means max response of -50% or lower; inconclusive means between -30% and -50%; inactive means -30% or higher; further: value at the top dose of about 77 µM; on the % scale 0 is the no-effect control and ±100 the full control effect
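ADP-Glo luminescence end-point after a 60 min room-temperature kinase reaction. PI5P4Kalpha and substrate in HEPES pH 7.4 buffer with EGTA, 0.1% CHAPS and 5% DMSO; ATP at 5 microM final.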
FEN1 inh-1: human FEN1 inhibition; Recombinant FEN1 flap cleavage, fluorescence, 15 min; Potency, µM (highest dose often 114 µM), for the others: at the top dose activity change, negative = inhibition, usual class: inhibitors; 0.35% of 390,000 active; AID 588795; further: potency means the concentration at half of the fitted maximal effect; on the % scale 0 is the no-effect control and ±100 the full control effect; nearly all actives have a fitted effect of over 65% in size
Target sequence (P39748 whole entry, looked up): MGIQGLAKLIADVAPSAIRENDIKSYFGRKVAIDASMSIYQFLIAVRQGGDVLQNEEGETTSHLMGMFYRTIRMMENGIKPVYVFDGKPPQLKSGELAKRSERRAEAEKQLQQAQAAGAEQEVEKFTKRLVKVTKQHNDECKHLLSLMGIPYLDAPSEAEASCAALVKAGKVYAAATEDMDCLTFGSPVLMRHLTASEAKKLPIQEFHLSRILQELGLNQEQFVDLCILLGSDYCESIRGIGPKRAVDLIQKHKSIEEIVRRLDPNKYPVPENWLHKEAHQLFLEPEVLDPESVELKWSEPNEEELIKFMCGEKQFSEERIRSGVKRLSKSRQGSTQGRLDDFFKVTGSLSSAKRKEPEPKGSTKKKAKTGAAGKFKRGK
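Potency values derive from four-parameter Hill fits of normalized qHTS data. The reaction used 10 nM FEN1 preincubated 15 min at room temperature with compound, then 50 nM DNA substrate, read at 0 and 15 min.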
WRN helicase inh-1: inhibitors of human WRN helicase; Q14191; WRN helicase unwinding, fluorescent forked duplex, kinetic; Potency, µM (doses to about 114 µM), for inactives: at the highest dose activity change, negative = inhibition, hits mostly inhibitors; 0.46% of 360,000 active; AID 651768; further: potency means the concentration at half of the fitted maximal effect; on the % scale 0 is the no-effect control and ±100 the full control effect; nearly all actives have a fitted effect of over 55% in size
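Screening of the MLSMR collection measured strand separation of a quenched forked DNA duplex (100 nM) by 20 nM WRN with 2 mM ATP, all final. Compounds were preincubated with enzyme 15 min at room temperature.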
Pin1 inh: human Pin1 inhibition. Q13526. 0.009% of 390,000 active. Potency, µM (top dose mostly 115 µM), for the others: at the top dose activity, negative = inhibition, hits mostly inhibitors. AID 504891. Pin1 FP peptide displacement, HiFluor488, 10 min; active means well fitted inhibition curve with a large enough effect in the polarisation, with a control signal flat, not every such curve was filed as active; inconclusive means small, poorly fitted or top-dose-only effect, or effect the other way, or a change in a side signal; inactive means no such curve, though single readings can be large or run the other way; the % refers to the polarisation; further: potency means the concentration at half of the fitted maximal effect; on the % scale 0 is the no-effect control and ±100 the full control effect
GRP78 ERSR act: induces the endoplasmic reticulum stress response in human glioma cells; U87-MG GRP78 promoter luciferase reporter, 16 h; Potency, µM, for the others: top-dose activation, hits mostly activators; 0.02% of 420,000 active; AID 602332; further: potency means the concentration at half of the fitted maximal effect; series mostly up to about 76 µM; % of control where 0% means no effect; nearly all actives have a fitted effect of over 35% in size
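Stably transfected U87-MG glioma cells carrying a GRP78-based luciferase sensor; 16 h compound incubation. Luminescence end-point read 10 min after Bright-Glo addition at room temperature.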
FEN1 inh-2: FEN1 inhibition, cherry-pick retest; shares compounds with FEN1 inh-1; FEN1 flap cleavage, TAMRA/BHQ2 fluorogenic DNA substrate; Potency, µM, most hits filed as inhibitors; 79% of 880 active; AID 720498; further: potency means the concentration at half of the fitted maximal effect; nearly all actives have a fitted effect of over 60% in size
WRN helicase inh-2: confirmation of human WRN helicase inhibitors. shares compounds with WRN helicase inh-1. WRN helicase DNA unwinding, fluorescence kinetic. Potency, µM (top dose mostly 57.1 µM), without a hit: at the top dose activity, negative = inhibition, most hits filed as inhibitors. 63% of 610 active. AID 720497; further: potency means the concentration at half of the fitted maximal effect; nearly all actives have a fitted effect of over 65% in size
TO displacement: DNA binding via thiazole orange displacement. shares compounds with WRN helicase inh-1. thiazole orange DNA binding displacement, fluorescence. Potency, µM (top dose mostly 57.1 µM), for the others: at the top dose activity change, negative = inhibition, usual class: inhibitors. 10% of 610 active;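 further: drop in dye fluorescence marks compound binding to DNA; potency means the concentration at half of the fitted maximal effect; on the % scale 0 is the no-effect control and ±100 the full control effect; nearly all actives have a fitted effect of over 60% in size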
BLM counter: counter-screen for WRN helicase inhibitors: human BLM helicase inhibition; shares compounds with WRN helicase inh-1; Recombinant BLM helicase DNA unwinding, red fluorescence; Potency, µM (series often up to 57.1 µM), inactives show at the top dose activity change, negative = inhibition, most hits filed as inhibitors; 60% of 610 active; further: potency means the concentration at half of the fitted maximal effect; nearly all actives have a fitted effect of over 60% in size
ADP-Glo interf: interferes with ADP-Glo detection without enzyme present; shares compounds with PI5P4Ka inh; ADP-Glo detection counter-screen, luciferase luminescence, no enzyme; Potency, µM (top dose mostly 76.9 µM), for the others: at the highest dose activity change, negative = inhibition, hits mostly inhibitors; 1,100 tested, under 10 active
An asterisk follows results filed as active; i = inactive; ? = inconclusive; . = no result given; [ ] = remark or other dose. This is a sample that favours compounds with a hit; in the whole collection about 1.3% have one here. Unless noted, the call rests on the fitted dose curve; in most records, active means well fitted curve in the direction sought with a large enough effect; inconclusive means small, poorly fitted or top-dose-only effect, or another doubt; inactive means no such curve, though single readings can be large; an effect the other way counts as inactive or inconclusive.

SMILES | PGK inhibitor | PI5P4Ka inh | FEN1 inh-1 | WRN helicase inh-1 | Pin1 inh | GRP78 ERSR act | WRN helicase inh-2 | TO displacement | BLM counter | others
Cc1ccccc1C(=O)NCC(=O)OC(C(=O)Nc1cc(C(F)(F)F)ccc1Cl)c1ccccc1 (stereo not given) | . | . | . | . | 5% | . | . | . | .
CC1=C(C(=O)OCc2ccccc2)C(c2cccc([N+](=O)[O-])c2)NC(=O)N1CCCCCC(=O)O (stereo not given) | 7% | -15 | -19% | 4% | 0% | -1% | . | . | .
CCC(=O)c1ccc(CCCCCC(=O)O)s1 | i | -3 | 3% | ? | -6% | -7% | 22µM* | 3% | 22µM*
COc1ccccc1CNC(=O)COC(=O)c1cc(-c2ccco2)nc2ccccc12 | . | . | 50µM* | 35µM* | ? | -3% | 19µM* | ? | 17µM*
Cc1c(CN2CCOc3ccc(C(C)(O)COc4ccccc4)cc3C2)cnn1C (stereo not given) | . | . | . | . | . | -2% | . | . | .
CN=Cc1nc(-c2ccccc2)oc1O | -12% | -13 | 3% | 6% | -6% | 0% | . | . | .
COc1cc([C@@H]2c3cc4c(cc3[C@@H](O[C@@H]3O[C@H]5CO[C@H](C)O[C@H]5[C@H](O)[C@@H]3O)[C@H]3COC(=O)[C@H]23)OCO4)cc(OC)c1OP(=O)(O)O | . | . | . | . | . | -3% | . | . | .
CCc1ccc(N=C2NC(=O)/C(=C/c3cc(Br)c(OCC(=O)O)c(OC)c3)S2)cc1 | -28% | -97* | 50µM* | ? | . | -3% | 22µM* | -4% | 24µM* | FEN1 inh-2=76*
NC(=O)C1CCN(c2ncc(-c3ccc(Br)cc3)s2)CC1 | . | . | . | . | 2% | . | . | . | .
COc1cccc2c1C(=O)c1c(O)c3c(c(O)c1C2=O)CC(O)(C(C)=O)CC3OC1CC(O)C(O)C(C)O1 (stereo not given) | -10% | -12 | 28µM* | 3µM* | ? | ? | 22µM* | 297% | 22µM* | FEN1 inh-2=85*
O=C1NNC(c2ccccc2)=N/C1=C\c1ccccc1Cl | -4% | -3 | 2% | -34% | -6% | -3% | . | . | .
COc1ccc(-c2ccnc(-n3ncc(C(=O)NC(C)(C)CO)c3C3CC3)n2)cc1F | . | . | . | . | . | 4% | . | . | .
Cc1ccsc1C1Cc2c(C(=O)NCc3cccnc3)c(=O)cc(C)n2-c2ccccc2S1 (stereo not given) | . | . | . | . | . | -3% | . | . | .
O=C(N/N=C/c1ccc(OC(=O)c2ccccc2Cl)cc1)c1cc(O)cc(O)c1 | ? | -66* | 56µM* | 13µM* | . | 6% | 12µM* | 24µM* | 4.8µM* | FEN1 inh-2=76*
COc1ccc(C(=O)c2cn(CC(=O)Nc3ccc4c(c3)OCCO4)c3ccc(OC)cc3c2=O)cc1 | 4% | . | 40µM* | . | 225% | -3% | 12µM* | 7.6µM* | 7.6µM*
O=C1CC(c2ccc(O)c(O)c2)Oc2c1ccc(O)c2O (stereo not given) | ? | -86* | 3.5µM* | 3.2µM* | ? | 10% | 1.1µM* | ? | 0.96µM* | FEN1 inh-2=34*
COc1cccc(NS(=O)(=O)c2ccc3c(c2)C2C=CCC2C(c2ccc(C(=O)O)cc2)N3)c1 (stereo not given) | -28% | -66* | 35µM* | 45µM* | ? | -5% | . | . | . | FEN1 inh-2=30*;ADP-Glo interf=-8%
O=C(O)c1cccc2cccc(-c3c4ccc(=O)c(O)c-4oc4c(O)c(O)ccc34)c12 | 2.5µM* | -95* | 3.2µM* | 3.5µM* | . | 11% | 1.5µM* | 4.3µM* | 0.38µM* | FEN1 inh-2=3.4*
CCN(CC)CCCNc1ccc2ncn3c4ccc(O)cc4c(=O)c1c23 | -6% | -24 | 10µM* | 25µM* | . | -5% | 22µM* | i | -62% | FEN1 inh-2=8.5*
Cc1cnc(SCC2CCCO2)nc1C1CCCN(Cc2cc3c(cc2Cl)OCO3)C1 (stereo not given) | . | . | . | . | . | -5% | . | . | .
COc1ccc(-c2nnc(Nc3nc4c(OC)cccc4s3)o2)c(OC)c1 | -7%[11.5 µM] | . | ? | -29% | 1% | 0% | . | . | .
Cc1nonc1CN(C)C(=O)C1CC12CCN(C(=O)/C=C/c1cccc(Cl)c1)CC2 (stereo not given) | . | . | . | . | . | -1% | . | . | .
CCOC(=O)c1ccc(COC(=O)c2ccc3c(c2)-c2ccccc2C3=O)cc1 | -9% | 0 | 2% | -3% | -1% | -3% | . | . | .
O=C(O)CCCNc1cc(N2CCN(C(=O)c3ccco3)CC2)c2noc3c2c1C(=O)c1ccccc1-3 | -20% | ? | ? | 45µM* | ? | 3% | 14µM* | 295% | 19µM* | FEN1 inh-2=27*
Cc1nnc(NC(=O)c2sc3nc(-c4cccs4)cc(C(F)(F)F)c3c2N)s1 | -18% | -14 | ? | -34%[57.1 µM] | ? | -9% | . | . | . | FEN1 inh-2=?
SMILES | PGK inhibitor | PI5P4Ka inh | FEN1 inh-1 | WRN helicase inh-1 | Pin1 inh | GRP78 ERSR act | WRN helicase inh-2 | TO displacement | BLM counter | others
O=C(O)c1ccc(-c2nc(-c3ccccc3)c(-c3cccs3)[nH]2)cc1 | -2% | -2 | 4% | -20% | -7% | 5% | . | . | .
O=C(c1ccccc1O)N(Cc1cccs1)Cc1cccs1 | . | . | . | . | -11% | . | . | . | .
Cc1c(C(=O)NCc2ccccc2Cl)sc2ncnc(NCC3CCCO3)c12 (stereo not given) | . | . | . | . | . | -7% | . | . | .
O=c1c(Br)ccc(Br)cc1Br | 2% | -6 | ? | 10µM* | -9% | -14% | 24µM* | -20% | 22µM*
CC(=O)N(\C=C/C=C/C=C1\Sc2ccccc2C1=O)c1ccccc1 | -18% | -66* | ? | ? | ? | 9% | . | . | . | FEN1 inh-2=?
CC(OC(=O)/C(C#N)=C/c1ccc(N(C)C)cc1)C(=O)N(C)Cc1ccccc1 (stereo not given) | -4% | 1 | ? | 45µM* | ? | 4% | 24µM* | 74% | 22µM* | FEN1 inh-2=76*
CCNc1ccc2noc3c2c1C(=O)c1ccccc1-3 | -1% | . | 50µM* | 4.2µM* | ? | -2% | 3µM* | i | 7.6µM* | FEN1 inh-2=85*

Screening data as filed in PubChem.
